Screens as filed in PubChem BioAssay.
KDM5B inh: blocks human KDM5B histone demethylase activity | KDM5B demethylase, FDH-coupled NADH fluorescence (FDH is formaldehyde dehydrogenase) | Potency, µM (titrated, usually from 57.7 µM), hits mostly inhibitors | 220,000 compounds, 2.6% hits | AID 1347165; also: nearly all actives have a fitted effect of over 70% in size
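Compound dilutions met 200 nM (final) KDM5BΔAP for 10 min at room temperature before substrate addition. The substrate mix held 12.5 µM H3K4me3 with cofactors 25 µM α-ketoglutarate and 50 µM Fe²⁺. NADH signal gain over 30 min defined activity.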
SNCA viab count: cell viability loss counter-screen; HEK-293-SNCA-luc viability, GF-AFC fluorescence, 24 h; Potency, µM (series often up to 57.1 µM), hits mostly cytotoxic; 150,000 compounds, 0.12% hits; AID 1671193; also: nearly all actives have a fitted effect of over 30% in size
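Cytotoxicity counterscreen: after 24 h compound treatment of genome-edited SNCA-luciferase HEK-293 cells, live-cell protease substrate GF-AFC read by fluorescence after 30 min; activity scaled between DMSO (0%) and medium-only (-100%), curves Hill-fitted.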
SNCA expr inhib: SNCA gene expression inhibition. Potency, µM (highest dose often 57.2 µM), actives largely listed as inhibitors. 140,000 compounds, 0.17% hits. HEK-293 SNCA-luciferase knock-in, luminescence, 24 h; also: nearly all actives have a fitted effect of over 45% in size
IP6K1 inh: blocks human inositol hexakisphosphate kinase 1; IP6K1 kinase, ADP-Glo luminescence, 2 h; hits give low values; activity change, % (series mostly up to about 58 µM); 140,000 compounds, 0.81% hits; in the data active = activity change below about -25%
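ADP-Glo luminescence measures ADP made by human IP6K1 during a 2 h RT reaction with ATP/IP6 (mix at 1.3 mM/130 uM); top library doses 57.5 and 19.1 uM final.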
IP6K1 conf: confirmation of human IP6K1 inhibitors. shares compounds with IP6K1 inh. Potency, µM (highest dose often 49 µM), usual class: inhibitors. 1,200 compounds, 13% hits. recombinant IP6K1 kinase, ADP-Glo luminescence, 2 h; also: nearly all actives have a fitted effect of over 65% in size
A number is an active result; – = inactive; ? = inconclusive; · = no result shown; ! = repeats disagree; [ ] = remark or other dose. Shown are actives, neighbours in structure and some others; about 3% of the full set was active somewhere. Unless noted, calls follow the shape of the dose curve; as a rule, active = well fitted curve in the direction sought with a large enough effect; inconclusive = small, poorly fitted or top-dose-only effect, or another doubt; inactive = no such curve, though single readings can be large; an effect the other way counts as inactive or inconclusive.

SMILES	KDM5B inh	SNCA viab count	SNCA expr inhib	IP6K1 inh	IP6K1 conf
COc1ccc(CN(C)Cc2ccoc2)cc1OCC(O)CN1CCCCC1 (stereo unspecified)	–	–	–	-37.7	–
N#CCC(C1CCCC1)n1cc(-c2ncnc3[nH]ccc23)cn1 (stereo unspecified)	·	–	·	–	–
C[C@@H]1CCN(C(=O)CC#N)C[C@@H]1N(C)c1ncnc2[nH]ccc12	·	·	·	·	–
NC(=O)Cc1c[nH]c2ncc(-c3ccc(Cl)cc3)cc12	20µM	–	–	-43	?
O=C(NCC1CCCCC1)C1CCCCN1Cc1ccc(-c2ccsc2)cc1 (stereo unspecified)	·	–	?	–	·
COc1ccc(OCC2(C)COc3ccc(C(=O)N(C)C)cc3N2)cc1 (stereo unspecified)	–	?	?	–	·
CCOc1ccc(NC(=O)CN(c2ccc(Cl)cc2C)S(=O)(=O)c2ccccc2)cc1	–	–	?	-25.4	–
Cc1ccc(CNC(=O)c2c(Nc3ccccc3C)sc(C(=O)c3ccc(F)cc3)c2N)cc1	?	?	?	-25.6	–
Cc1oc2c(c1C(=O)NCc1cccnc1)CN(Cc1ccc(F)cc1)CC2	–	–	–	–	·
Cn1sc(=O)n(Cc2ccccc2)c1=O	·	?	·	-83.1	18.4µM
COc1cccc(-c2ccc(CN3CCCC(NC(=O)Nc4ccc(Cl)cc4)C3)cc2)c1 (stereo unspecified)	·	?	?	–	·
Cc1ccc(S(=O)(=O)N2CCCc3cc(NS(=O)(=O)c4cccc(Cl)c4)ccc32)cc1	–	–	?	-26.1	–
O=C(Cc1ccccn1)NC1CCN(Cc2ccc(-c3ccsc3)cc2)C1 (stereo unspecified)	·	–	–	–	·
CC(C)c1ncc(-c2cc(C(=O)N(C)C(C)C)c3ccc(F)cc3n2)cn1	–	–	–	–	·
CCOC(=O)c1ccc(NC2SC(=O)N(Cc3cccc(C(=O)O)c3)C2=O)cc1 (stereo unspecified)	–	–	–	-45.8	?
COc1ccc(C(=O)Nc2noc3ccccc23)cc1	–	–	?	-57.6	7.31µM
N#Cc1ccc(CN2CCC3(CC(=O)Nc4ccccc4N3)C2)cc1 (stereo unspecified)	–	–	–	–	·
CC(C)c1nc2c(c(-c3ccc(Cl)cc3)n1)CN(C(=O)c1ccc(Cl)nc1)CC2	·	–	–	–	·
O=C(NC1CC1)c1nc(-c2cccnc2)c2cnccn12	?	–	–	–	·
Cc1nccc(N2CCC(COc3cnc4c(ccn4CC(N)=O)c3)CC2)n1	?	–	–	–	·
C#C[C@]1(OC(C)=O)CC[C@H]2[C@@H]3CCC4=C/C(=N/O)CC[C@@H]4[C@H]3CC[C@@]21CC	·	–	–	-59.1	?
COc1ccc(-c2nc3c(c(=O)[nH]2)CCN(C(=O)c2ccc(OC)cc2OC)C3)cc1	?	–	–	–	·
COc1ccc(CCC(=O)N(C)C2CCc3nnc(C)n3CC2)cc1OC (stereo unspecified)	–	–	–	–	·
CCOc1ccc(CNC(=O)CCS(=O)(=O)c2cc3c4c(c2)CCN4C(=O)CC3)cc1OC	–	–	–	-27.8	–
COc1ccc(N(CC(=O)NCc2ccc(C)cc2)S(=O)(=O)c2c(C)[nH]c(=O)[nH]c2=O)cc1	–	–	–	-25.4	–
SMILES	KDM5B inh	SNCA viab count	SNCA expr inhib	IP6K1 inh	IP6K1 conf
O=C(NCc1ccc(C(F)(F)F)cc1)C1CCN(Cc2ccccc2-c2cccnc2)CC1	·	–	–	–	·
COc1cc2c(cc1-c1ccc(F)cc1)OCC(C)(C)CC2CO (stereo unspecified)	·	·	·	–	·
COc1ccc(F)cc1-c1cccc(C(=O)O)c1	–	–	–	–	·
COc1cccc(-c2ccc(C(=O)N3CCC(NC(=O)c4ccccc4C)CC3)cc2)c1	·	–[12.5 µM]	–	–	·
COc1ccccc1Nc1ccnc(N2CCCC(C(=O)NCC3CC3)C2)n1 (stereo unspecified)	·	–[12.5 µM]	–	–	·
Cc1nn(-c2ccccc2)c2c1C(C1CC1)N(C1CN(C(=O)NC(C)c3ccccc3)C1)C2=O (stereo unspecified)	·	·	·	–	·
O=C(O)CCCNc1cc(N2CCN(C3CCCCC3)CC2)c2noc3c2c1C(=O)c1ccccc1-3	?	?	?	-34	?
Cn1nccc1Nc1nccc(-c2ccn([C@H](CO)c3ccc(Cl)c(F)c3)c(=O)c2)n1	·	–	·	-35.6	8.2µM
CC1(COc2ccc3[nH]ccc3c2)COc2ccc(C(=O)N3CCOCC3)cc2N1 (stereo unspecified)	–	–	–	–	·
COc1ccc(OC)c(NC(=O)c2cc3n(n2)CC(c2ccc4c(c2)OCO4)OC3)c1 (stereo unspecified)	–	–	–	–	·
O=C(NCc1ccc2c(c1)CCN2C(=O)c1ccncc1)c1ccccc1F	–	–	–	-30	–
NC(=O)Cc1c[nH]c2ncc(-c3ccc4c(c3)OCO4)cc12	35µM	–	–	-47	15µM
Cc1ccc(Nc2ccnc(N3CCCC3C(=O)NCc3cccc(Cl)c3)n2)cc1 (stereo unspecified)	·	–[12.5 µM]	–	–	·
CCOc1ccccc1CN1C(=O)c2ccccc2C1C(=O)NC1CCCCCC1 (stereo unspecified)	–	?	–	-41	–
Cn1ncc2c(C(=O)Nc3cccc(Cl)c3)cc(-c3cccc(C(F)(F)F)c3)nc21	·	·	·	–	·
O=C(CC1CCCCN(Cc2ccccc2)C1=O)Nc1ccccc1 (stereo unspecified)	·	–	?	–	·
COC(=O)c1cc(NC(=O)CC2C(=O)OCCN2Cc2ccccc2)cc(C(=O)OC)c1 (stereo unspecified)	–[11.5 µM]	–	–	-32.8	–
CC(=O)c1ccc(OC(=O)c2c(-c3ccccc3Cl)noc2C)cc1	–	–	–	-42.5	–
CC(C)CNC(=O)N1CCC(Nc2cccnc2)C1 (stereo unspecified)	?	–	–	–	·
CN(Cc1cnn(C)c1)C(=O)C1C2C(=O)N(Cc3ccc(F)cc3)C[C@@]23C=C[C@@H]1O3 (stereo partly specified)	–	–	–	-42	–
CC[C@H](CC#N)OC(=O)N[C@@H](C)c1cccc(NC(=O)Nc2ccc(-c3cnco3)c(OC)c2)c1	·	?	?	-38.8	?
COc1ccc(CCNC(=O)CN2C(=O)COc3ccccc32)cc1OC	–	–	–	-34	–
CCN(CC)C(=O)Cn1ncc2c([nH]c3ccccc32)c1=O	?	–	–	–	·
CCCCOC(=O)/C(C#N)=C/c1ccc(-c2ccc(Br)cc2)o1	–	–	–	-30.7	–
C1=C(c2nc(-c3cccc4[nH]ncc34)cc3c2ccn3Cc2cccnc2)CCOC1	–	?	–	–	·
NC(=O)N/N=C/c1ccc([N+](=O)[O-])o1	·	–	–	-50!	–
O=C(NCc1nnc2c(-c3nc(C4CC4)no3)cccn12)c1ccccc1Cl	?	–	–	–	·
Cn1nnnc1Sc1ncnc2scc(-c3cc4ccccc4o3)c12	·	·	·	·	–
CCOc1ccc(Cn2c(CNS(=O)(=O)c3ccc(Cl)s3)nc3cccnc32)cc1	?	–	?	-28.1	?
